Reference: article PMC5913336, “True equilibrium measurement of transcription factor-DNA binding affinities using automated polarization microscopy”

Molecular target: Ttk-PF (Drosophila melanogaster, UniProt P17789 499-564)
Test: FP; 33 mM phosphate pH 7.0, 90 mM NaCl, 0.01% Tween 20, 0.1 mM DTT, 0.5% agarose; room temperature
Conditions: dsDNA, one strand shown

Sequence	binding signal	Kd [nM]
TCGCCAGGATCAC	7.79 Kd / Kd of best base at the position	–
TCGCTAGGATAAC	> 208 Kd / Kd of best base at the position	–
TAGCCAGGATAAC	1.69 Kd / Kd of best base at the position	–
TCGCCCGGATAAC	> 208 Kd / Kd of best base at the position	–
TTGCCAGGATAAC	1.71 Kd / Kd of best base at the position	–
TCGCCATGATAAC	> 208 Kd / Kd of best base at the position	–
TCGCCAGGATTAC	1.69 Kd / Kd of best base at the position	–
TCGCCAGTATAAC	> 208 Kd / Kd of best base at the position	–
TCGCCAGGATGAC	3.28 Kd / Kd of best base at the position	–
TCGCCAGGATAAC	–	~48
TCGCCAGGTTAAC	12.8 Kd / Kd of best base at the position	–
TCACCAGGATAAC	5.13 Kd / Kd of best base at the position	–
TCGCCAGGATAAG	1.76 Kd / Kd of best base at the position	–
TCGCCAGGATAAA	1.28 Kd / Kd of best base at the position	–
TCGACAGGATAAC	26.7 Kd / Kd of best base at the position	–
TCGCGAGGATAAC	67.2 Kd / Kd of best base at the position	–
CCGCCAGGATAAC	3.01 Kd / Kd of best base at the position	–
TCGCCAGGATAAT	1.84 Kd / Kd of best base at the position	–
TCGTCAGGATAAC	> 208 Kd / Kd of best base at the position	–
TCGCAAGGATAAC	> 208 Kd / Kd of best base at the position	–

Sequence	binding signal	Kd [nM]
TGGCCAGGATAAC	2.43 Kd / Kd of best base at the position	–
TCGCCACGATAAC	> 208 Kd / Kd of best base at the position	–
TCGCCAGGATATC	1.65 Kd / Kd of best base at the position	–
TCGCCTGGATAAC	> 208 Kd / Kd of best base at the position	–
TCGGCAGGATAAC	1.42 Kd / Kd of best base at the position	–
TCGCCAGGATAGC	1 Kd / Kd of best base at the position	–
TCGCCAGGAAAAC	13.5 Kd / Kd of best base at the position	–
ACGCCAGGATAAC	2.88 Kd / Kd of best base at the position	–
TCTCCAGGATAAC	3.54 Kd / Kd of best base at the position	–
TCCCCAGGATAAC	2.9 Kd / Kd of best base at the position	–
GCGCCAGGATAAC	2.76 Kd / Kd of best base at the position	–
TCGCCAGGATACC	3.82 Kd / Kd of best base at the position	–
TCGCCAAGATAAC	124 Kd / Kd of best base at the position	–
TCGCCAGGAGAAC	8.25 Kd / Kd of best base at the position	–
TCGCCAGGACAAC	12.9 Kd / Kd of best base at the position	–
TCGCCAGGGTAAC	8.56 Kd / Kd of best base at the position	–
TCGCCAGAATAAC	> 208 Kd / Kd of best base at the position	–
TCGCCGGGATAAC	> 208 Kd / Kd of best base at the position	–
TCGCCAGGCTAAC	5.16 Kd / Kd of best base at the position	–
